Among the data in PubChem BioAssay AID463173 (ICCB-Longwood Screening Facility, Harvard Medical School, 2010) are survival values, retold here.

Out of some 52,000 compounds screened, about 4,300 (8.3%) were called active. Only a selection was taken, and actives are over-represented in it overall. Unmarked numbers belong to inactive results. Rule as the data show it: active = survival mostly below about 52% (no sharp cut-off); inactive = mostly above about 56%.

The test system of this assay is DeltatarO mutant. Put plainly: S. aureus survival, RN4220 and DeltatarO strains – OD600, teichoic acid synthesis inhibitors, primary screen (AID 463173). The note with it: S. aureus RN4220 wild type/DeltatarO growth, OD600, 18 h, stronger effect = lower value, screened at 18.75 µg/mL (by protocol).
With `COC(=O)c1ccc(Cl)cc1NC(=O)N1CC2CCCN2c2ccccc21` (stereo not drawn), the survival was 71%.
Take `Cc1ccc(Nc2cc(-c3ccccc3)nc(C)n2)cc1`: the survival is 24% (active).
Take `COc1cc2nc(C3CCC3)n(NC(=O)c3ccco3)c(=O)c2cc1OC`: the survival was 82%.
As to `CC(CN)(NS(=O)(=O)c1ccccc1)c1ccccc1` (stereo not drawn), the survival was 84%.
On to `CCOc1ccc(-c2nn(CC(=O)NC3CCCC3)c3c2cnc2ccc(F)cc23)cc1`, for which the survival was 144%.
Turning to `O=C(NC1CCCC1)C(c1ccncc1)N(CCCN1CCOCC1)C(=O)c1ccc(-c2ccccc2)[nH]1` (stereo not drawn), the survival was 76%.
For `COc1ccc(N(CC(=O)NCc2ccc(F)cc2)S(=O)(=O)c2c(C)noc2C)cc1` the value was 82%; for `Cc1cc(C)n2nc(-c3ccc(Cl)cc3)nc2n1`, 76%.
`O=C(NCc1ccc(Cl)cc1)c1cc2ccccc2o1`: the survival was 61% (active).
In the case of `CC(C)N1CC(C(=O)Nc2ccccc2)CC1=O` (stereo not drawn), the survival is 73%.
With `COc1cccc(-c2noc(CCCC(=O)NCc3ccco3)n2)c1`, the survival is 109%.
Turning to `COc1ccc(C)cc1NC(=O)CSc1ncc2c(n1)-c1ccc(Cl)cc1N(Cc1ccccc1)S2(=O)=O`, the survival was 78%.
For `Cc1ccn2c(Nc3ccc4c(c3)OCO4)c(-c3ccc(C)o3)nc2c1` the value was 81%; for `Cc1ccc(S(=O)(=O)CCSc2nc(C)cc(C)c2C#N)cc1`, 53%; for `CCOC(=O)c1c(C)sc(-c2c(-c3cc(C)ccc3C)[nH]c3c2c(=O)n(C)c(=O)n3C)c1O`, 105%.
In the case of `CC1CCc2c(sc3nnn(CCCCOc4ccc(Cl)cc4)c(=O)c23)C1` (stereo not drawn), the survival is 107%.
For `CCOC(=O)c1cnc2c(C)cc(Cl)cc2c1NCCc1ccc(OC)c(OC)c1` the value was 31% (active).
The result for `Cn1c(COc2ccccc2C(C)(C)C)nc2ccccc21` reads 5% (active); that for `C=CCN=C1SC(C)C(=O)N1S(=O)(=O)c1ccccc1` (stereo not drawn), 57%; that for `COc1ccc(CNC(=O)c2cc3c(=O)n4cccc(C)c4nc3s2)cc1`, 68%.
Regarding `N=c1n(CC(=O)O)c2ccccc2n1Cc1ccccc1`, the survival is 84%.
On to `Cc1nc2nc(NC(=O)CC(C)C)[nH]n2c(=O)c1Cc1ccccc1`, for which the survival is 113%.
Consider `COc1ccc(NC(=O)c2ccco2)cc1NC(=O)COc1cc(C)cc(C)c1`, for which the survival was 121%.
`COc1cc(O)ccc1-c1nc2cc(C)ccn2c1Nc1ccccc1C`: the survival was 69%.
In the case of `CCOC(=O)N1CCC(NC(=O)c2ccc3c(c2)N(Cc2ccc(F)cc2)C(=O)c2ccccc2S3=O)CC1` (stereo not drawn), the survival was 58%.
Turning to `Cc1ccn2c(Nc3c(C)cccc3C)c(-c3ccsc3)nc2c1`, the survival is 35% (active).
In the case of `CCCCNC(=O)CSc1nc2n[nH]c(C)c2c(=N)n1-c1ccccc1CC`, the survival was 89%.
Consider `C#CCSc1nc2sc3c(c2c(=O)n1Cc1ccccc1)CCCC3`, for which the survival is 33% (active).
For the molecule `O=C(CSc1nc(-c2cccs2)cc(C(F)(F)F)n1)Nc1ccccc1Cl`, the survival is 121%.
Regarding `Cn1c(-c2ccccc2)cnc1SCc1ccccc1`, the survival is 108%.
Consider `CC1CCCCC1NC(=O)CSc1nccc(=O)[nH]1` (stereo not drawn), for which the survival is 69%.
As for `CCc1cccc(C)c1NC(=O)C(CC)n1ncn2c(cc3cc(C)ccc32)c1=O` (stereo not drawn), the survival is 86%.
The result for `COc1ccc(NC(=O)c2ccco2)cc1NC(=O)c1ccc(OC(C)C)cc1` reads 121%; that for `CCOc1ccc(NC(=O)c2cc3c(C)nn(-c4ccccc4)c3s2)cc1`, 75%.
The result for `Cc1cccc(Nc2c(-c3cccs3)nc3nc(C)cc(C)n23)c1` reads 151%; that for `COC(=O)c1ccccc1NC(=O)Cn1nnc2sc(-c3ccccc3)cc2c1=O`, 52%.
For `COc1ccc(Nc2nc(-c3ccccc3)c3cc(Br)ccc3n2)cc1`, the survival was 23% (active).
Take `COC(=O)CC1Oc2ccc(Cl)cc2-n2cc(-c3ccccc3)nc21` (stereo not drawn): the survival was 63%.
For `COc1ccc(C2=CC(c3cccc(C)c3)n3nnnc3N2)cc1` (stereo not drawn) the value was 84%; for `CN(C)CCN(C(=O)c1ccco1)c1nc2c(F)cc(F)cc2s1`, 72%; for `Cc1cc(C)cc(NC(=O)C(Cc2ccccc2)NS(=O)(=O)c2ccc3c(c2)CCC(=O)N3)c1` (stereo not drawn), 77%.
For the molecule `COc1ccc(OC)c(CCNc2nc3cc(OC)c(OC)cc3c3nc(-c4cccnc4)nn23)c1`, the survival was 126%.
For `CN1CCN(C2=NC(=O)/C(=C\C=C/c3ccccc3)S2)CC1` the value was 79%; for `CCS(=O)(=O)N1CC(=O)N(c2cc(C)cc(C)c2)C(C)(C(=O)NC2CCCCC2)C1` (stereo not drawn), 92%; for `O=C(NCCc1nc2ccccc2n1CCOc1ccc(Cl)cc1)C1CCCCC1`, 36% (active).
For `Cc1ccc(C)c(N2CCN(C(=O)c3ccc4c(=O)n(CCc5ccccc5)c(=O)[nH]c4c3)CC2)c1` the value was 55% (active).
For `Cc1cc(C)cc(-n2c(SCC(N)=O)nc3c(oc4ccccc43)c2=O)c1`, the survival is 97%.
The result for `CC(C)CN(CC(C)C)CC(O)Cn1cc(/C=C/C(=O)c2ccccc2)c2ccccc21` (stereo not drawn) reads 38% (active).
`COc1ccc(C2C(=O)N(C3CCC(C)CC3)CC(=O)N2Cc2ccc(C)cc2)cc1OC` (stereo not drawn): the survival is 86%.
For the molecule `CCOC(=O)C1CCN(c2c(C(=O)c3ccc(OC)cc3)cnc3ccccc23)CC1`, the survival is 125%.
For `CC(=O)c1ccc(NC(=O)c2nc(-c3ccc(C)cc3)n3c2CCCCC3)cc1` the value was 58%.
For `Cc1ccc(C)c(Cn2c(C(C)NC(=O)c3ccccc3)nc3ccccc32)c1` (stereo not drawn) the value was 88%; for `CC(C)(C)C1CCc2c(sc(NC(=O)c3ccc(Cl)cc3)c2C(=O)NCc2ccco2)C1` (stereo not drawn), 86%; for `CCOc1ccc(CCNC(=O)c2cccc(-n3c(C)nc4cccnc43)c2C)cc1`, 79%.
Consider `Cc1ccc(N(C)S(=O)(=O)c2ccc(-c3coc(C)n3)cc2)cc1`, for which the survival is 75%.
In the case of `Cc1ccc2nc(Cl)c3cc(C(=O)NC4CCCCCC4)sc3c2c1`, the survival is 102%.
For `Cc1ccc(C)c(N2CCN(C3=C(c4ccccc4)C(=O)c4ccccc43)CC2)c1` the value was 100%; for `Cc1cccc(Cn2c(C)c(C)c3cc(C(=O)NCc4ccco4)ccc32)c1`, 94%; for `Cn1nnnc1SCCCNCc1ccccc1OCc1ccc(F)cc1`, 57% (active).
For `Cc1ccc(NS(=O)(=O)c2cc(Br)cc3c2N(C(=O)C2CC2)CC3)cc1C` the value was 95%.
For the molecule `CCOC(=O)N1CCN(C(=O)c2cnn3c(C(F)(F)F)cc(-c4cccc(OC)c4)nc23)CC1`, the survival was 68%.
In the case of `Cc1ccccc1OCCCCn1c(CCNC(=O)C(C)(C)C)nc2ccccc21`, the survival was 36% (active).
For `CCOC(=O)c1c(NC(=O)CSc2cn(CCNC(=O)c3c(F)cccc3F)c3ccccc23)sc2c1CCC2`, the survival is 93%.
Take `CCCCCOc1ccc(C(=O)CCN2CCOCC2)cc1`: the survival was 90%.
For the molecule `Cc1cc2n(n1)C(c1ccccc1)Nc1ccccc1-2` (stereo not drawn), the survival is 93%.
In the case of `COc1ccc2oc(=O)cc(CN3CCN(c4ccccc4F)CC3)c2c1`, the survival is 72%.
As to `Cc1ccn2c(Nc3ccccc3)c(-c3c[nH]c4ccccc34)nc2c1`, the survival was 86%.
As to `Cc1cc(C)c(NC(=O)CCS(=O)(=O)c2cc3c(cc2Cl)NC(=O)CO3)c(C)c1`, the survival was 80%.
As to `Cc1ccc2c(c1)c1c3n2CCN(C(=O)c2cccc(C(F)(F)F)c2)C3CCC1` (stereo not drawn), the survival is 14% (active).
For `COc1ccc(C(=O)COC(=O)CCCC(=O)Nc2cc(C(F)(F)F)ccc2Cl)cc1` the value was 53%; for `CCSc1nc2c([nH]c3ccccc32)c(=O)n1-c1cccc(OC)c1`, 94%; for `O=C(Nc1cccc(C(F)(F)F)c1)Nc1ccc2snnc2c1`, 11% (active).
The result for `CS(=O)(=O)n1nc(-c2ccco2)nc1NCc1ccccc1Cl` reads 61%; that for `COc1ccc(Nc2cc(C(=O)NCCCN(C)C3CCCCC3)c3ccccc3n2)cc1`, 97%; that for `CCOc1ccc(CCNC(=O)Cn2ccc3cc(S(=O)(=O)N4CCCCC4)ccc32)cc1`, 102%.
For the molecule `CC1CCc2onc(C(=O)N3CCN(c4cccc(C(F)(F)F)c4)CC3)c2C1` (stereo not drawn), the survival was 37% (active).
As to `COc1cc(-c2nnc(SCC(=O)Oc3ccccc3Cl)o2)cc(OC)c1OC`, the survival was 84%.
For `O=C(CCCn1c(=O)c2ccccc2n(Cc2cccc(F)c2)c1=O)NCc1ccccc1Cl`, the survival was 74%.
`CCc1ccc(NC(=O)CSc2ccc(-c3cccs3)nn2)cc1`: the survival is 72%.
The result for `COc1ccc(CCNC(=O)CSc2nc3ccccc3nc2Cc2ccc(C)cc2)cc1OC` reads 35% (active).
`Cc1cccc(CCNC(=O)c2nc(-c3ccc(Cl)cc3)n3c2CCCCC3)c1`: the survival was 89%.
For `O=C(Nc1ccc(F)cc1F)c1c2c(nc3ccccc13)C(=O)N(C1CCCCC1)C2` the value was 81%; for `CCOc1ccc(CCNC(=O)Cn2c(=O)c3cccn3c3ccc(F)cc32)cc1OCC`, 74%.
The result for `CC(C)c1ccc(NC(=O)c2cccc3c2C(=O)N(C2CCCCC2)C3)cc1` reads -10% (active).
For `COc1ccc2sc(N(Cc3cccnc3)C(=O)c3ccco3)nc2c1` the value was -2% (active).
As to `CCC1CCCCN1CCCNC(=O)CN1C(=O)c2cccnc2Oc2ccc(C)cc21` (stereo not drawn), the survival was 78%.
Turning to `CCC(=O)Nc1cccc(OCc2cc(=O)n3cc(C)ccc3n2)c1`, the survival is 55%.
For `O=C(CS(=O)(=O)c1nc(-c2ccc(Cl)cc2)cn1-c1ccccc1)Nc1cccc(Cl)c1`, the survival was 68%.
